# Laboratory results reported in paper PMC7862700, “An all-to-all approach to the identification of sequence-specific readers for epigenetic DNA modifications on cytosine”.
# Tests used:
# Assay in all cases: DAPPL (digital affinity profiling via proximity ligation, sequencing); 10 mM Tris-HCl pH 7.5, 50 mM NaCl, 1 mM DTT, 4% glycerol, room temperature, 30 min; GST-TFs on glutathione beads, 16-mer random dsDNA library, 0.1% formaldehyde crosslink after washing; high values mean tight binding
# [1] = target: T1, FLI1 (Homo sapiens, UniProt Q01543 1-452); details: protein: recombinant; tags: N-terminal GST; dsDNA, one strand shown
# T1 sequence: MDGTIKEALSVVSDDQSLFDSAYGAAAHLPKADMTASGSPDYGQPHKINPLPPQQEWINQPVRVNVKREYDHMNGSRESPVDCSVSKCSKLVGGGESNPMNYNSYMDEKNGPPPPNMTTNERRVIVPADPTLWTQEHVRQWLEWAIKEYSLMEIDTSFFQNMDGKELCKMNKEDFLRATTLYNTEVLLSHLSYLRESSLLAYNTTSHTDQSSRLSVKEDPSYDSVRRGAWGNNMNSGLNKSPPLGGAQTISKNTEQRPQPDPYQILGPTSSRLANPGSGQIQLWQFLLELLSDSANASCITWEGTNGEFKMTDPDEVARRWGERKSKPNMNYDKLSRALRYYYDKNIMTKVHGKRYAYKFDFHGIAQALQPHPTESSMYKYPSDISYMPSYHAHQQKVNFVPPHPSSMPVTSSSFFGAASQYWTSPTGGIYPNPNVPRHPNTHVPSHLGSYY
# Method in brief: (§1)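 A tag-only sample was pooled with DNA-barcoded human transcription factors that had been expressed in yeast as GST fusions and captured on glutathione beads. The pools were incubated for 30 min at room temperature with 200 nmole of a random double-stranded 16-mer DNA library in Tris/NaCl/DTT/glycerol buffer, then washed, crosslinked with 0.1% formaldehyde, proximity-ligated (BsaI/T4 ligase, 1 h, 37 °C), PCR-amplified and sequenced on an Illumina NextSeq500. Binding signal is each hexamer's read frequency for a factor divided by its frequency for the tag-only sample.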
# [2] = target: T2, ELK1 (Homo sapiens, UniProt P19419 1-428); details: protein: recombinant; tags: N-terminal GST; dsDNA, one strand shown
# T2 sequence: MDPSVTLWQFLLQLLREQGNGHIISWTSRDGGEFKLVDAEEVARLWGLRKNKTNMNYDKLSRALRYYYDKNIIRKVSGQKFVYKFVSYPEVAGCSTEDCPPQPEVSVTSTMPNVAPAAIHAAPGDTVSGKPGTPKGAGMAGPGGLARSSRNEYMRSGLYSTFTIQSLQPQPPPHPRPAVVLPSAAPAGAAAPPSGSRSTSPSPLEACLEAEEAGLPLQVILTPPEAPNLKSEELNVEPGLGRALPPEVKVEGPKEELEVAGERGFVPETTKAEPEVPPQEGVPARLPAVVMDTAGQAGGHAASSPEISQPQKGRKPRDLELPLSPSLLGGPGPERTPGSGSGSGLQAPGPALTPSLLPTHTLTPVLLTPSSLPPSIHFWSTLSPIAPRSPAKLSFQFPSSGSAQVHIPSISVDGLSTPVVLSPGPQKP
# Method in brief: as §1
# [3] = target: T3, GABPA (Homo sapiens, UniProt Q06546 1-454); details: protein: recombinant; tags: N-terminal GST; dsDNA, one strand shown
# T3 sequence: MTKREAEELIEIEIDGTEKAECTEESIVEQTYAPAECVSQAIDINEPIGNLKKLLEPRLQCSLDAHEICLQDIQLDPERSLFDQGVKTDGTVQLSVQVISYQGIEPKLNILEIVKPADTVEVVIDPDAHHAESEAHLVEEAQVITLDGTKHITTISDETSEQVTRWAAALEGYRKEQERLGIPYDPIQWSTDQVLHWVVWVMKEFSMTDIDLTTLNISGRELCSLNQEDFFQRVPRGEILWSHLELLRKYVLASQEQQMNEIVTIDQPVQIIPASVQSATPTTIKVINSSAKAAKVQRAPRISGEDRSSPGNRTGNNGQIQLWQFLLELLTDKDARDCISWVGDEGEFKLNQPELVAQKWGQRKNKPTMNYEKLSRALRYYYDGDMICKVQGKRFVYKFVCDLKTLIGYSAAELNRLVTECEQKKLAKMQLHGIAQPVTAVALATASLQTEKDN
# Method in brief: as §1
# [4] = target: T4, ERG (Homo sapiens, UniProt P11308 1-479); details: protein: recombinant; tags: N-terminal GST; dsDNA, one strand shown
# T4 sequence: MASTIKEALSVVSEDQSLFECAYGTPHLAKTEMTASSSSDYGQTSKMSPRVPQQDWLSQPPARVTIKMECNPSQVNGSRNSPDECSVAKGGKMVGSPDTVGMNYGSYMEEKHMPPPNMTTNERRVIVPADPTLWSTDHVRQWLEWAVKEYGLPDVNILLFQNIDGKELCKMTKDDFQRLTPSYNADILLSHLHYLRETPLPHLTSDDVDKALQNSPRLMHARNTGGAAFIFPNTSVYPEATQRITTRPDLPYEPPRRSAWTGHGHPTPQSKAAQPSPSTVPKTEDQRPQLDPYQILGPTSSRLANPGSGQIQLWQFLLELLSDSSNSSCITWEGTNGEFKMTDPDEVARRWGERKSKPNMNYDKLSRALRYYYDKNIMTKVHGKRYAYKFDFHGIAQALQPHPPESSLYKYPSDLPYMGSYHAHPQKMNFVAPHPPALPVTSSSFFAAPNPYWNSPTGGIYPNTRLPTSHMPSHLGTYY
# Method in brief: as §1
# [5] = target: ELF1 (Homo sapiens, UniProt P32519 1-619); details: protein: recombinant; tags: N-terminal GST; dsDNA, one strand shown
# Sequence of ELF1 (P32519 whole entry): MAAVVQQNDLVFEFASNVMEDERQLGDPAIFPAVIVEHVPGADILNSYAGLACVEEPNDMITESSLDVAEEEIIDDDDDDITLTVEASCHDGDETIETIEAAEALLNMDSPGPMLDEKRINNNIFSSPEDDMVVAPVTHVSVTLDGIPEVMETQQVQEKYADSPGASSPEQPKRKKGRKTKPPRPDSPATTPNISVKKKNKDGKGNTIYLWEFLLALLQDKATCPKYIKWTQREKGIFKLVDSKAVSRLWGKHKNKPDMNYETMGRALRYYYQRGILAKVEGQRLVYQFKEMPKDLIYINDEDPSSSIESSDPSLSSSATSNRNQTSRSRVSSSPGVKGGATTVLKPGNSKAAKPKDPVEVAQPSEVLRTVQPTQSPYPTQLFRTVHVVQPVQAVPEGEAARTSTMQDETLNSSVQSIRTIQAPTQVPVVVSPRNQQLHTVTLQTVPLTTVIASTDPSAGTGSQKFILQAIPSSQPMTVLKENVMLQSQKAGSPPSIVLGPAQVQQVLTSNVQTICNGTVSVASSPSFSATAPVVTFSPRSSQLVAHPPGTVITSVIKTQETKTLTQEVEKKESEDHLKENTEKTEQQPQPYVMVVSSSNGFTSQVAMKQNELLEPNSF
# Method in brief: as §1
# [6] = target: T5, EHF (Homo sapiens, UniProt Q9NZC4 1-300); details: protein: recombinant; tags: N-terminal GST; dsDNA, one strand shown
# T5 sequence: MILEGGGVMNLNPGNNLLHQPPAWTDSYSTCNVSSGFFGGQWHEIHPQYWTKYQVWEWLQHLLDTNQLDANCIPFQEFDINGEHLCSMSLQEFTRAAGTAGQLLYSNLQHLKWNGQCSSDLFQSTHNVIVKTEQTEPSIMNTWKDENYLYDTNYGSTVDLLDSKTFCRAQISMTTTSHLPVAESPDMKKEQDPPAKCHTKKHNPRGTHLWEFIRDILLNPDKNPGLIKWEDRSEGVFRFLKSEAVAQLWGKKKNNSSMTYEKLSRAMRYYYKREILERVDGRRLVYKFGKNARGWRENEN
# Method in brief: as §1
# [7] = target: SPI1 (Homo sapiens, UniProt P17947 1-270); details: protein: recombinant; tags: N-terminal GST; dsDNA, one strand shown
# Method in brief: as §1
# [8] = target: SPIB (Homo sapiens, UniProt Q01892 1-262); details: protein: recombinant; tags: N-terminal GST; dsDNA, one strand shown
# Sequence of SPIB (Q01892 whole entry): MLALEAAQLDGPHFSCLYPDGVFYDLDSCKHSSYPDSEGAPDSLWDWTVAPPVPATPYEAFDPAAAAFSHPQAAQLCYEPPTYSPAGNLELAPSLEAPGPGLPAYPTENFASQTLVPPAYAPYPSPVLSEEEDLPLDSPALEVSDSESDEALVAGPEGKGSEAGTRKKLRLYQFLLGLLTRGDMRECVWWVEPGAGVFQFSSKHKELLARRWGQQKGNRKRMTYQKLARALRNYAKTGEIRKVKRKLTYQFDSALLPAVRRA
# Method in brief: as §1
# [9] = target: T6, ELK3 (Homo sapiens, UniProt P41970 1-407); details: protein: recombinant; tags: N-terminal GST; dsDNA, one strand shown
# T6 sequence: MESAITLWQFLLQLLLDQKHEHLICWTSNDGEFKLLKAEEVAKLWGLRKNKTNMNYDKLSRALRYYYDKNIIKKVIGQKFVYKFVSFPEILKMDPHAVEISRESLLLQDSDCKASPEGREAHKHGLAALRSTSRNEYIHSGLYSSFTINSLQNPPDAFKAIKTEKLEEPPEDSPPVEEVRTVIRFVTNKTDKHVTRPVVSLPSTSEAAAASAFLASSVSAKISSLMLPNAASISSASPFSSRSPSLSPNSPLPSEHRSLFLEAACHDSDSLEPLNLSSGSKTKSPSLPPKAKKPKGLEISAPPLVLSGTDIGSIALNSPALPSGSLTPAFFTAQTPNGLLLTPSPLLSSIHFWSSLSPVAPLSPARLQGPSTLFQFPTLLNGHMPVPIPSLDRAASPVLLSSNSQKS
# Method in brief: as §1
# [10] = target: T7, FEV (Homo sapiens, UniProt Q99581 1-238); details: protein: recombinant; tags: N-terminal GST; dsDNA, one strand shown
# T7 sequence: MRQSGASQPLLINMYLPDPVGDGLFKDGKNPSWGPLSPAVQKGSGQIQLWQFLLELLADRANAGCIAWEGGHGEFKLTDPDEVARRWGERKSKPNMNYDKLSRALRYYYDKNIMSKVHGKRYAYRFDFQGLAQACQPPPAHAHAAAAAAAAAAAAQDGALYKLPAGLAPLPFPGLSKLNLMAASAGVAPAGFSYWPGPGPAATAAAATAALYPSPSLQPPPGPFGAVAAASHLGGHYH
# Method in brief: as §1
# [11] = target: ETV5 (Homo sapiens, UniProt P41161 1-510); details: protein: recombinant; tags: N-terminal GST; dsDNA, one strand shown
# Sequence of ETV5 (P41161 whole entry): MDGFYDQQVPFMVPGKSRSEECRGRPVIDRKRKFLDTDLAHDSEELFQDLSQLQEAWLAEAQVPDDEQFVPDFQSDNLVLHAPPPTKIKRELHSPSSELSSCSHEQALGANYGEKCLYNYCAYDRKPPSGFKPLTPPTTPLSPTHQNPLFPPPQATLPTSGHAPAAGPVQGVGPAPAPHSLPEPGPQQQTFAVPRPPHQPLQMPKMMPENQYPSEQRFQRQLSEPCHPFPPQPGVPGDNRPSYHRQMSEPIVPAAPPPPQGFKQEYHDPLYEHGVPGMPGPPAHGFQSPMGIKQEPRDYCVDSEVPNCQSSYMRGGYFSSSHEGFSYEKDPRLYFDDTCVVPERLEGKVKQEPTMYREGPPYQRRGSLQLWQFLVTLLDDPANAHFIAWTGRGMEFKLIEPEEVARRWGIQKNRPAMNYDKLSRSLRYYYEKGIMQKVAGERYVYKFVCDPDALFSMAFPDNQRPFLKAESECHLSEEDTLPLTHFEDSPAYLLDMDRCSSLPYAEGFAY
# Method in brief: as §1
# [12] = target: HSF1 (Homo sapiens, UniProt Q00613 1-529); details: protein: recombinant; tags: N-terminal GST; chain copies: 3; dsDNA, one strand shown
# Sequence of HSF1 (Q00613 whole entry): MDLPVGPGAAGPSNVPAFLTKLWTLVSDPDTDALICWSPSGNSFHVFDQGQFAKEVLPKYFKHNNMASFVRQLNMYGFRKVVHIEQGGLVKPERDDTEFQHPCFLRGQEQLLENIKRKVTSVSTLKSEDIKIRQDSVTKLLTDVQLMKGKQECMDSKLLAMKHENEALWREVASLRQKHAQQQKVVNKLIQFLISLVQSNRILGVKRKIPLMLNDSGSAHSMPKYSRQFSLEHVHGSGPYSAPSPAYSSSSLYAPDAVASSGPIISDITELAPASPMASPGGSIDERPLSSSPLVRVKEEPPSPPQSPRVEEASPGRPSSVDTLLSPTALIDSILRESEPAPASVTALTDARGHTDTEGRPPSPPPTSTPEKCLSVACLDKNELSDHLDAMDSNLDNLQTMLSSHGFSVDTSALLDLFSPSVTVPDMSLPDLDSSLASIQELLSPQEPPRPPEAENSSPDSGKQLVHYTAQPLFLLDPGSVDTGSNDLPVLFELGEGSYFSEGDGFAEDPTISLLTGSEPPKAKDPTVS
# Method in brief: as §1
# [13] = target: T8, SPIC (Homo sapiens, UniProt Q8N5J4 1-248); details: protein: recombinant; tags: N-terminal GST; dsDNA, one strand shown
# T8 sequence: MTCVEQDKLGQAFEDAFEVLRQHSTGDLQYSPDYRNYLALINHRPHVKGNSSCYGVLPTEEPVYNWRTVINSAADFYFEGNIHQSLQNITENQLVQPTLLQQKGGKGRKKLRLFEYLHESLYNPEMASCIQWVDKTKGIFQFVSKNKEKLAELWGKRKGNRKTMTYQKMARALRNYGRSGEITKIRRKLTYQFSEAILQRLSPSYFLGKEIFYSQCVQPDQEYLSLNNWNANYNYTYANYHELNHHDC
# Method in brief: as §1
# [14] = target: ELF4 (Homo sapiens, UniProt Q99607 1-663); details: protein: recombinant; tags: N-terminal GST; dsDNA, one strand shown
# Sequence of ELF4 (Q99607 whole entry): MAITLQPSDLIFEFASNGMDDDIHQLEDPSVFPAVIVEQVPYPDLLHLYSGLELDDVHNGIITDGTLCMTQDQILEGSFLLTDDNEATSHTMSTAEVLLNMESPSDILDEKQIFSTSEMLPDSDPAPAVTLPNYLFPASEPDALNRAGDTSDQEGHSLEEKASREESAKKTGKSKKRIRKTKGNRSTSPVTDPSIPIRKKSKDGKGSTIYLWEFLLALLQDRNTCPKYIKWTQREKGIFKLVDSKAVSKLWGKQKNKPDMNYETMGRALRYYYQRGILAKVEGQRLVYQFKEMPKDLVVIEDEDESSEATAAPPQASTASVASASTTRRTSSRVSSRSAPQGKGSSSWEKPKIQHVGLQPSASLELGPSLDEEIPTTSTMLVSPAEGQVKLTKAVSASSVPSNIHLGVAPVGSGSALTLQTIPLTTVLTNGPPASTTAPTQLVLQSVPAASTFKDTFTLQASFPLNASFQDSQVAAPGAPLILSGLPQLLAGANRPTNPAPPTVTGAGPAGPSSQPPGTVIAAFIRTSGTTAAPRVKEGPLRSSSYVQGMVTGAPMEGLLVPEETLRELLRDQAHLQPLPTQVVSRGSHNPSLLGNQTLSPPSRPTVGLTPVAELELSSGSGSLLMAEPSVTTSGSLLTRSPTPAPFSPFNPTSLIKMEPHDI
# Method in brief: as §1
# [15] = target: T9, ELK4 (Homo sapiens, UniProt P28324-2 1-405); details: protein: recombinant; tags: N-terminal GST; dsDNA, one strand shown
# T9 sequence: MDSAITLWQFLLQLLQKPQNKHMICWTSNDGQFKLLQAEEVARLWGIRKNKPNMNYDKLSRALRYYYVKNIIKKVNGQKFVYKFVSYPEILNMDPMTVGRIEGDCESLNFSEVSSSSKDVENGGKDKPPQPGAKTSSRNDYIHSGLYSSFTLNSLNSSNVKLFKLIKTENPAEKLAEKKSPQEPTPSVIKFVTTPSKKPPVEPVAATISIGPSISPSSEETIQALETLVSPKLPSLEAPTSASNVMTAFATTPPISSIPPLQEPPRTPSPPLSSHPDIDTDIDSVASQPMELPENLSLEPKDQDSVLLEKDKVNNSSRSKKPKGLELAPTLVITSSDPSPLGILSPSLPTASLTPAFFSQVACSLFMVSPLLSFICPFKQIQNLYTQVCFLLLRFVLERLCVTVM
# Method in brief: as §1
# [16] = target: T10, ETV2 (Homo sapiens, UniProt O00321 1-342); details: protein: recombinant; tags: N-terminal GST; dsDNA, one strand shown
# T10 sequence: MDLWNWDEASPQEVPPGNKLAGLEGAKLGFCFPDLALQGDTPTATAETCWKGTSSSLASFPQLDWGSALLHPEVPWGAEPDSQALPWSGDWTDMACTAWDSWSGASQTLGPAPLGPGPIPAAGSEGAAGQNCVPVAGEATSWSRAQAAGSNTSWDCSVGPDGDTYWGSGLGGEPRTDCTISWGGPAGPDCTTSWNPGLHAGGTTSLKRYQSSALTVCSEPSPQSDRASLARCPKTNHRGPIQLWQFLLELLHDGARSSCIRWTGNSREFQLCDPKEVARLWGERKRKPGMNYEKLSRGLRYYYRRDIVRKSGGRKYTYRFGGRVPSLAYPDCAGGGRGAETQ
# Method in brief: as §1
# [17] = target: T11, ELF3 (Homo sapiens, UniProt P78545 1-371); details: protein: recombinant; tags: N-terminal GST; dsDNA, one strand shown
# T11 sequence: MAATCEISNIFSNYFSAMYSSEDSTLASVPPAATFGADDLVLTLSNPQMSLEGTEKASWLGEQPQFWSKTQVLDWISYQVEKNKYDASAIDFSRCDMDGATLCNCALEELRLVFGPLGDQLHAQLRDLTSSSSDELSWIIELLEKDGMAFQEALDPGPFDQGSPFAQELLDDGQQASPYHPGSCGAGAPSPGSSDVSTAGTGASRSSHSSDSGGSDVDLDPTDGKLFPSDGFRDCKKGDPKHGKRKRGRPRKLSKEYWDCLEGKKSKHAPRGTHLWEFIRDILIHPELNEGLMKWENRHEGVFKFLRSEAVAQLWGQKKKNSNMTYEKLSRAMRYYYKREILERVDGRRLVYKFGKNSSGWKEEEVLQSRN
# Method in brief: as §1
# [18] = target: CRX (Homo sapiens, UniProt O43186 1-299); details: protein: recombinant; tags: N-terminal GST; dsDNA, one strand shown
# Sequence of CRX (O43186 whole entry): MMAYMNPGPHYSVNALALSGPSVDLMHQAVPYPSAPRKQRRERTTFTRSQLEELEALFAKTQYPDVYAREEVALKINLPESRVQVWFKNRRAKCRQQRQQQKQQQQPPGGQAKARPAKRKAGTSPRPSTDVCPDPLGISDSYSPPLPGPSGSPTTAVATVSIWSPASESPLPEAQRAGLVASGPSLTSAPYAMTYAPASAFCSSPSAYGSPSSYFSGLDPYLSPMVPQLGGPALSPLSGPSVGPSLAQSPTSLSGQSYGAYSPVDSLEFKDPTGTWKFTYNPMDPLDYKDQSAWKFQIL
# Method in brief: as §1
# [19] = target: ETV1 (Homo sapiens, UniProt P50549 1-477); details: protein: recombinant; tags: N-terminal GST; dsDNA, one strand shown
# Sequence of ETV1 (P50549 whole entry): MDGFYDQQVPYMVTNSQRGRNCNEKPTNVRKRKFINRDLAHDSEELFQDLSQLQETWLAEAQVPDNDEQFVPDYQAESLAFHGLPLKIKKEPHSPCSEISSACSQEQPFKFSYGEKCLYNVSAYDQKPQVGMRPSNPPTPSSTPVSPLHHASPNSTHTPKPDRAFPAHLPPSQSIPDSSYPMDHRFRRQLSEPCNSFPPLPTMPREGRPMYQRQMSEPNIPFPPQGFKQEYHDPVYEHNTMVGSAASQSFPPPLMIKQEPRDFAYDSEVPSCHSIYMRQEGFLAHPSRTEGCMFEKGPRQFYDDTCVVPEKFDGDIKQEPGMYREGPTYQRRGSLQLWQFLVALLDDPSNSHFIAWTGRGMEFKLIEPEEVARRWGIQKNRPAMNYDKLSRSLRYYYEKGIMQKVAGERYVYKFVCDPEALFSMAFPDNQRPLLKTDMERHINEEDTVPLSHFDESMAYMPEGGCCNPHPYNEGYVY
# Method in brief: as §1
sequence,measurement,setting,value
CTAACT,binding signal,[1],"1.36 fold enrichment (6-mer frequency, TF over GST control)"
same,binding signal,[2],"1.35 fold enrichment (6-mer frequency, TF over GST control)"
same,binding signal,[3],"1.36 fold enrichment (6-mer frequency, TF over GST control)"
same,binding signal,[4],"1.37 fold enrichment (6-mer frequency, TF over GST control)"
same,binding signal,[5],"1.37 fold enrichment (6-mer frequency, TF over GST control)"
same,binding signal,[6],"1.25 fold enrichment (6-mer frequency, TF over GST control)"
same,binding signal,[7],"1.36 fold enrichment (6-mer frequency, TF over GST control)"
same,binding signal,[8],"1.35 fold enrichment (6-mer frequency, TF over GST control)"
same,binding signal,[9],"1.29 fold enrichment (6-mer frequency, TF over GST control)"
same,binding signal,[10],"1.34 fold enrichment (6-mer frequency, TF over GST control)"
same,binding signal,[11],"1.34 fold enrichment (6-mer frequency, TF over GST control)"
same,binding signal,[12],"1.19 fold enrichment (6-mer frequency, TF over GST control)"
same,binding signal,[13],"1.31 fold enrichment (6-mer frequency, TF over GST control)"
same,binding signal,[14],"1.4 fold enrichment (6-mer frequency, TF over GST control)"
same,binding signal,[15],"1.36 fold enrichment (6-mer frequency, TF over GST control)"
same,binding signal,[16],"1.27 fold enrichment (6-mer frequency, TF over GST control)"
same,binding signal,[17],"1.21 fold enrichment (6-mer frequency, TF over GST control)"
same,binding signal,[18],"1.21 fold enrichment (6-mer frequency, TF over GST control)"
same,binding signal,[19],"1.28 fold enrichment (6-mer frequency, TF over GST control)"
